Experimental findings from PubChem BioAssay are described below.

In general, inhibition refers to the relative decrease from the control value, in per cent.

Structures are written as SMILES. Inconclusive results are not listed. Active and inactive are the calls of the source.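 How the source made its calls, unless noted: active means efflux inhibition above 0.42, the validation set average plus 4 SD; inconclusive means no clear call, values can overlap the other calls; inactive means the rest.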

Experiment [1] in a line: rapamycin-like changes in RPL19A-GFP expression – cell-based, S. cerevisiae, multiplex flow cytometry, primary screen (AID 1862; in the data active means percent of DMSO control GFP below about 86%;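 further: lower values mimic rapamycin by blocking the RPL19A rise seen in DMSO cells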). The following applies: S. cerevisiae RPL19A-GFP strain, flow cytometry fluorescence, 3 h; at 10 µM; stronger effect = lower value.
A short description of experiment [2]: TOR pathway GLN3 branch reporter MEP2-GFP changes – S. cerevisiae, multiplex flow cytometry, primary screen (AID 1867;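 active means GFP response, as percent of the DMSO control, above the screen-wide mean plus 3 SD, about 139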;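 further: median GFP channel fluorescence of barcode-gated MEP2-GFP cells measured by flow cytometry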). To be noted: S. cerevisiae MEP2-GFP strain, 3 h, at 10 µM, stronger effect = higher value, 100% means same as DMSO wells. (In flow cytometry, cells or beads pass a laser one at a time.)
The nature of experiment [3]: TOR pathway RTG branch CIT2 reporter changes – S. cerevisiae, GFP fusion, multiplex flow cytometry, primary screen (AID 1870;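 active means percent response above a set limit, the screen-wide mean plus 3 SD, cut at about 130% in these data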;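 further: barcoded CIT2-GFP strain pooled with four other GFP strains with rapamycin as positive control; median GFP fluorescence per well over plate mean of DMSO wells so 100% = DMSO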). The following applies: S. cerevisiae CIT2-GFP expression, 3 h, at 10 µM, stronger effect = higher value.
A short description of experiment [4]: TOR pathway LAP4-GFP level changes – S. cerevisiae, multiplex flow cytometry, primary screen (AID 1873;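 active means GFP signal, as percent of the solvent control, above the screen mean plus 3 SD, about 149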). To be noted: S. cerevisiae LAP4-GFP expression, 3 h, at 10 µM, stronger effect = higher value.
Experiment [5] is described as follows: yeast AGP1-GFP level changes, GLN3 branch – cell-based, multiplex flow cytometry, S. cerevisiae, primary screen (AID 1887;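 active means GFP signal above the screen-wide mean plus 3 SD, that is over about 124.5% of the solvent control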;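 further: AGP1-GFP fusion strain of S. cerevisiae within a five-strain barcoded multiplex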). The following applies: 3 h, at 10 µM, stronger effect = higher value.
Experiment [6] is described as follows: reduced mouse 2C T cell binding to pMHC/ICAM-1 vesicles – MLPCN validation set, flow cytometry, LFA-1/ICAM-1 modulator project, pilot screen (AID 2523;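 active means response below a set limit, under 55% cells CD8-positive and vesicle-bound, and CD8 cells' 90th-percentile brightness under 279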;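 on vesicle binding response: mean PE anti-B7-1 fluorescence of CD8+ cells relative to row control; 100% = QL9-loaded vesicles with DMSO vehicle in the same plate row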). To be noted: 2C mouse CD8+ T cells, at 7 µM, stronger effect = lower value; double positive events: measured here: CD8+/vesicle+ event percentage.
Experiment [7] deals with Integrin beta-1 (Homo sapiens) + Integrin alpha-4 (Homo sapiens) (UniProt P13612+P05556). The experiment in a line: alpha4beta1 integrin LIBS antibody binding reduction – U937 cells, HUTS-21 mAb, flow cytometry, validation set, VLA-4 allosteric modulator project, pilot screen (AID 2674;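 active means inhibition above 50%, about 3 SD of the validation set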;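 further: antibody binding induced by the VLA-4 ligand LDV present at three times its Kd; 0% = LDV ligand with antibody and no compound and 100% = antibody without LDV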). To be noted: HUTS-21 LIBS mAb binding, at 6.7 µM, stronger effect = higher value, binding induced by LDV ligand.
Chain of Integrin beta-1 (Homo sapiens) + Integrin alpha-4 (Homo sapiens) (P05556 whole entry, looked up): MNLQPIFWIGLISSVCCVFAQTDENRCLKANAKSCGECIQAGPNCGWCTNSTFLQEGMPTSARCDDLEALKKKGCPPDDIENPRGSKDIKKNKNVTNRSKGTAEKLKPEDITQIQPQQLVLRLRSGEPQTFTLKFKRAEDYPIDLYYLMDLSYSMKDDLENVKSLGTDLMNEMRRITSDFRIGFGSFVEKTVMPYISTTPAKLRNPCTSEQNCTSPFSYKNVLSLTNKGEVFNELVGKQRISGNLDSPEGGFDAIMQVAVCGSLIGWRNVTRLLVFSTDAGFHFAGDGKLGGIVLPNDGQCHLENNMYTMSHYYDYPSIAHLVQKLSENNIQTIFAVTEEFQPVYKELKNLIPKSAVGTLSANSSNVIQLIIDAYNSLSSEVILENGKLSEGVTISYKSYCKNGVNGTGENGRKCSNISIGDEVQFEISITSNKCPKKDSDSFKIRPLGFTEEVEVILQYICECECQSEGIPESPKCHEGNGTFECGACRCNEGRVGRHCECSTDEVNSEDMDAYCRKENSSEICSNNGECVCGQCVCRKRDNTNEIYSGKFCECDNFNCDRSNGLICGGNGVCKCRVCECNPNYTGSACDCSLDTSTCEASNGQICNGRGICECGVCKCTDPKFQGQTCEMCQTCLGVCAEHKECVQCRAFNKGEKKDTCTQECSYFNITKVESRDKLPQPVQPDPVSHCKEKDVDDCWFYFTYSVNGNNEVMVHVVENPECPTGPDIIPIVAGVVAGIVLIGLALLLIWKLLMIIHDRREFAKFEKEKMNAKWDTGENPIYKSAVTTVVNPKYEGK
Chain of Integrin beta-1 (Homo sapiens) + Integrin alpha-4 (Homo sapiens) (P13612 whole entry, looked up): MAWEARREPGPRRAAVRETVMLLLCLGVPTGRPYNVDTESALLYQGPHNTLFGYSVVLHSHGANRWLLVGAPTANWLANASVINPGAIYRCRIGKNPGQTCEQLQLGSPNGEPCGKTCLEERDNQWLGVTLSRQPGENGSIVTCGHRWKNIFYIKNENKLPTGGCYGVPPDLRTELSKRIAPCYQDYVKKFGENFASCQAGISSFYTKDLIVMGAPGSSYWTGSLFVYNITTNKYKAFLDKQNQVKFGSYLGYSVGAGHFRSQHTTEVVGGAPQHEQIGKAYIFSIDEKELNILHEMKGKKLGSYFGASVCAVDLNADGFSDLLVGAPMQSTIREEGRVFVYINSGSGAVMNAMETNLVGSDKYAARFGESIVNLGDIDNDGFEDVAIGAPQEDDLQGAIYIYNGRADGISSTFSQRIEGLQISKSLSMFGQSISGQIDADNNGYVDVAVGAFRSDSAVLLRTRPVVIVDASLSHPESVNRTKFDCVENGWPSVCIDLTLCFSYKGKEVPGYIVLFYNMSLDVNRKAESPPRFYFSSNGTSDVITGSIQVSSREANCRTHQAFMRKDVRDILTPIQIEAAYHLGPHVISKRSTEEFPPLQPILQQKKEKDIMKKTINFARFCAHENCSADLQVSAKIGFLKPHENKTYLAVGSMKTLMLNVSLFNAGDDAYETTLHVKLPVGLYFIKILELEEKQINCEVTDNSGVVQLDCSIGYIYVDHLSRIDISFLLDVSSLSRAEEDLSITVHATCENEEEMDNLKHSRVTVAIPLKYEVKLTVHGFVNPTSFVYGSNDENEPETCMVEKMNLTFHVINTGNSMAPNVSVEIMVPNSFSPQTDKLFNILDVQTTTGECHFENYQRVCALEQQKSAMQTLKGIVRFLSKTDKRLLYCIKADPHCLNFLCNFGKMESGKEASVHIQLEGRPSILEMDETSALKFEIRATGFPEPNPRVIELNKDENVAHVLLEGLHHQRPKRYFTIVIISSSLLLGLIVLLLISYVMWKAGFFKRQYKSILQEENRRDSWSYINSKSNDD

Experiment [8] in a line: calorie-restriction mimetic ROS inhibitors, yeast – validation compound set, pilot screen (AID 2706;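 active means superoxide response below 65% of plate, a cut near 3 SD across the whole screen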;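 further: yeast exposed to compound for one week at 30 degrees C before staining; 100% = mean of all compound wells on the same plate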). To be noted: S. cerevisiae aging, superoxide DHE fluorescence; at 10 µM; stronger effect = lower value.
Experiment [9] has as its target Beta-adrenergic receptor kinase 1 (Homo sapiens) (UniProt P25098). The experiment in a line: GRK2 binders displacing RNA aptamer, biochemical, validation, human GRK2, bead flow cytometry (AID 488806;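 active means aptamer binding inhibition above 30%, about 3 SD of noise from non-fluorescent compounds; inactive means inhibition at or below 30%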). To be noted: bead-bound GRK2, FAM-aptamer displacement, at 10 µM, stronger effect = higher value.
Experiment [10] concerns the target Beta-2 adrenergic receptor (Homo sapiens) (UniProt P07550). The experiment in a line: agonist-induced loss of surface beta2AR – cell-based, FAP fluorogen, flow cytometry, validation set, pilot screen (AID 504459;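 active means percent response above 42, roughly 3 SD of non-fluorescent test compounds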;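 further: agonist-driven loss of surface beta2AR via internalization measured by FAP dye flow cytometry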). To be noted: Am2.2-beta2AR cells, at 10 µM, stronger effect = higher value.
The target in experiment [11] is AP-2 complex subunit beta (Homo sapiens) (UniProt P63010). The experiment in a line: beta-arrestin/AP2 interaction blockers – biochemical, validation set, GST-AP2 beads, flow cytometry, pilot screen (AID 504541;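 active means inhibition above 54%, about 3 SD of non-fluorescent compounds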;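 further: AP2 carries R879A mutation and is captured from E. coli lysate; bead-bound FITC arrestin peptide fluorescence measuring arrestin peptide binding to AP2; 0% = DMSO wells and 100% = excess unlabeled arrestin peptide control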). The following applies: FITC arrestin peptide, at 10 µM, stronger effect = higher value, AP2 beta2 appendage fragment, R879A mutant.
Chain of AP-2 complex subunit beta (Homo sapiens) (P63010 whole entry, looked up, the tested form may be a part, one chain of several): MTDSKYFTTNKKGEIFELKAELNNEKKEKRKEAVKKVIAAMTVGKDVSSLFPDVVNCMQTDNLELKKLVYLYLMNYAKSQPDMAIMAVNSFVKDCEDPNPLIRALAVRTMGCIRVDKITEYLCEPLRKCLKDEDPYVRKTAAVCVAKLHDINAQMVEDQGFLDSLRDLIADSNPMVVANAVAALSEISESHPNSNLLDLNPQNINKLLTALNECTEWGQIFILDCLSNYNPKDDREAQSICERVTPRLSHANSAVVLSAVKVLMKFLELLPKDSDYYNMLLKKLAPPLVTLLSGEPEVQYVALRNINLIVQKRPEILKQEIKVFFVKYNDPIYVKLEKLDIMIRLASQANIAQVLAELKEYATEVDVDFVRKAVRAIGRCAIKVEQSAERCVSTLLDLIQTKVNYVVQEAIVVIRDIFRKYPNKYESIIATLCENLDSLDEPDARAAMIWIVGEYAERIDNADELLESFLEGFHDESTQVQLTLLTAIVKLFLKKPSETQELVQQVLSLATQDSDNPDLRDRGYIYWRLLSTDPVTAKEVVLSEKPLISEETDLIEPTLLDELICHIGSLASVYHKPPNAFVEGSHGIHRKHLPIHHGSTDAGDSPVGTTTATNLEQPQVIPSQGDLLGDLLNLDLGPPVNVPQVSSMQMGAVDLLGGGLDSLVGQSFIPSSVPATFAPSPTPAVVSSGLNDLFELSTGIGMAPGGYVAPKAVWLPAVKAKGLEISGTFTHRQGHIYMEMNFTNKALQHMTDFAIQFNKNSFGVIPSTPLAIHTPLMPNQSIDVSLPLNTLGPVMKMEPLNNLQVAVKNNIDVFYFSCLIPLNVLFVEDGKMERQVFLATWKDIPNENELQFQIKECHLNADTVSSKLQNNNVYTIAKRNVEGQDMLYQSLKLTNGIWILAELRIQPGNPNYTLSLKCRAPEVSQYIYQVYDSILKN
The nature of experiment [12]: cytosolic pH regulators acting via V-ATPase – S. cerevisiae, pHLuorin, HTS validation (AID 504600; in the data active means response above about 15%;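 further: plate controls were DMSO for no effect and reference compound for full effect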). The following applies: V-ATPase proton transport, at 10 µM, stronger effect = higher value.
For experiment [13], the system named is anti-desmoglein-3 scFv antibody binding to human DSG3. The experiment in a line: blockers of pathogenic pemphigus antibody–desmoglein-3 binding – biochemical, validation compound set, bead-based, flow cytometry, pilot screen (AID 588368;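 active means binding below the plate cutoff, the plate median minus 3 SD, with a reading above zero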;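 further: signal is the median channel fluorescence of bead-bound GFP antibody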). The following applies: Protein G beads, DSG3-Fc, scFv-GFP binding, at 10 µM, stronger effect = lower value.
The nature of experiment [14]: Nile Red efflux blockade in pump-expressing yeast – validation compound set, multiplex, phenotypic, pilot screen (AID 588506).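 Further: Nile Red retained in cells so higher fluorescence means more efflux inhibition; 0 = negative control wells and 1 = enniatin B 25 µM full block.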 The following applies: S. cerevisiae pump-expressing triplex, Nile Red efflux flow cytometry; at 10 µM; stronger effect = higher value; the pumps come from Candida albicans.
In experiment [15] the target is ATP-binding cassette sub-family B member 6 (Homo sapiens) (UniProt Q9NP58). The experiment in a line: blockers of ABCB6-driven porphyrin uptake – K562-ABCB6 cells, flow cytometry, validation set, pilot screen (AID 588550;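 active means inhibition above the screen-wide mean plus 3 SD, about 51%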;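 further: 0% = DMSO wells and 100% = benzethonium chloride 70 µM positive control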). The following applies: K562-ABCB6 porphyrin accumulation, 1 h, at 10 µM, stronger effect = higher value.
Chain of ATP-binding cassette sub-family B member 6 (Homo sapiens) (Q9NP58 whole entry, looked up): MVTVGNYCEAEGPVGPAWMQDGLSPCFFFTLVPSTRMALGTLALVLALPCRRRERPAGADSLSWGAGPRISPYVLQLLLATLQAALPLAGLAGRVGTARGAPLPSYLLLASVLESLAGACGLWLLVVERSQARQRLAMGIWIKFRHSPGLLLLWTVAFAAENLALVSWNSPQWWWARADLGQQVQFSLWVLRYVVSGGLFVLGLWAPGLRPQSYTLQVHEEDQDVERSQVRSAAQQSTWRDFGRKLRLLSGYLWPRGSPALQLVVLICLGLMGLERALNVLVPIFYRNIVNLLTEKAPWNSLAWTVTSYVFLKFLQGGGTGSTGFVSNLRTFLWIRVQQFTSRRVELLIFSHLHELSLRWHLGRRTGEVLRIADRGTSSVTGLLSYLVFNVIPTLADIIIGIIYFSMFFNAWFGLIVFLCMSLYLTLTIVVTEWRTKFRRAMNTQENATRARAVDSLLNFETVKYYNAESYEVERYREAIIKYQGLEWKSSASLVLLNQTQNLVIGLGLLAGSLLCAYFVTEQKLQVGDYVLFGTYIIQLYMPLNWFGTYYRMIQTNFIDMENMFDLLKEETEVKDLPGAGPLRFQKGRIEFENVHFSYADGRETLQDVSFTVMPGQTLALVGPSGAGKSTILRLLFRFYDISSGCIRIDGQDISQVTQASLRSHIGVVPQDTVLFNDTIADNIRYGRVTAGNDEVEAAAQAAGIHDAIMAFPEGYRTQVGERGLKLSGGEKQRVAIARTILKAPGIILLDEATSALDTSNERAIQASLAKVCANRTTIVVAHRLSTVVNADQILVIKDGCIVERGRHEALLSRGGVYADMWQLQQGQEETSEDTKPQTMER
A short description of experiment [16]: AML differentiation inducers, ER-HoxA9 marrow cells – cell-based, GFP/MAC1 double positive, flow cytometry, validation set, primary screen (AID 588685;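 active means differentiation response of at least 50%, scaled between solvent and reference control, from cells with both markers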;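 further: compound exposure lasts four days before antibody staining and flow analysis; 0% = DMSO wells and 100% = 5 µM fulvestrant positive control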). To be noted: stronger effect = higher value, normalized: vehicle 0, fulvestrant 100.

Chain of Beta-2 adrenergic receptor (Homo sapiens) (P07550 whole entry, looked up): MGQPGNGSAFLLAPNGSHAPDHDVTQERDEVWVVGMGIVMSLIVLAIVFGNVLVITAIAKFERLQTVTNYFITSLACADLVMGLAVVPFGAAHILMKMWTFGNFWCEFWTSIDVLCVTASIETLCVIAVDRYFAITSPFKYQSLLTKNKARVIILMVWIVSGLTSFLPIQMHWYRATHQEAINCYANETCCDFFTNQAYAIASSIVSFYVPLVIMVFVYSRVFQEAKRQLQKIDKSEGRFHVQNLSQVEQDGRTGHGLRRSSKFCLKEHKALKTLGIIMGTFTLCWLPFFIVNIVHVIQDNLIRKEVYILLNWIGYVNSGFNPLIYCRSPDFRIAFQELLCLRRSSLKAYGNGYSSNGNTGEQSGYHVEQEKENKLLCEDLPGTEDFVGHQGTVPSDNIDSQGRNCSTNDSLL
Chain of Beta-adrenergic receptor kinase 1 (Homo sapiens) (P25098 whole entry, looked up): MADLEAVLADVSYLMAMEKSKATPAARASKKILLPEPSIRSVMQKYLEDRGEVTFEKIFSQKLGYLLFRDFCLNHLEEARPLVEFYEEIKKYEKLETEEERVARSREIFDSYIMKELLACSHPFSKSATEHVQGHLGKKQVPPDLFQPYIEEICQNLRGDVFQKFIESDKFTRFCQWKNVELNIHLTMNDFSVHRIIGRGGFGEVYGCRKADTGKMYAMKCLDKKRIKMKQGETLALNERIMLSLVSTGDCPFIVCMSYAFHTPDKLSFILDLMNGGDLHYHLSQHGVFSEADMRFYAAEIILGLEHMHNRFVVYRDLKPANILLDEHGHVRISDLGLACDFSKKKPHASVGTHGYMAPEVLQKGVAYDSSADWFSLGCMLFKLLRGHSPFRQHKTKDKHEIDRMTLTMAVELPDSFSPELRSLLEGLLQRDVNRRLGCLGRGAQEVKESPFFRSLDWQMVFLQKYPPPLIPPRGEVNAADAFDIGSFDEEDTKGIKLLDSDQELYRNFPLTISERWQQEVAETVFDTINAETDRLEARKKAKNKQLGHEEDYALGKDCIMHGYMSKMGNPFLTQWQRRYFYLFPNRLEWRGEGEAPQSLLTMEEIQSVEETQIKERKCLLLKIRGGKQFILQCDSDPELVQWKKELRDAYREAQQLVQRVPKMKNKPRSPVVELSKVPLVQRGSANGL

As for `O=C(/C=C/c1c[nH]c2ccccc12)c1cccc2ccccc12`, in experiment [1], the percent of DMSO control GFP was 106% (inactive). For the same compound, the GFP response vs DMSO is 103% (inactive) in experiment [2] and 132% (inactive) in [4]. Moreover, the percent response of DMSO control in experiment [3] is 92.9% (inactive). Besides, in experiment [5], the GFP response, % of DMSO is 94.9% (inactive). This compound registered a double positive events in experiment [6] of 61.4%. Moreover, in [6], the vesicle binding response is 336% (inactive). Moreover, the inhibition was -72.8% (inactive) in [7], -4.72% (inactive) in [11] and 6% (inactive) in experiment [15]. The superoxide response (% of plate) in experiment [8] is 94% (inactive). Also, the aptamer binding inhibition in experiment [9] is 2% (inactive). For the same compound, the response is 63.6% (active) in [10] and -1.5% (inactive) in experiment [12]. Also, the binding (% of control) in experiment [13] is 100% (inactive). In [14], the efflux inhibition (fraction of control) was 0.19 (inactive). For the same compound, the differentiation response in [16] is -12% (inactive).

As to `CC(=O)OCC(=O)[C@@]1(O)CC[C@H]2[C@@H]3CCC4=CC(=O)C=C[C@]4(C)[C@H]3[C@@H](O)C[C@@]21C`, the percent of DMSO control GFP in experiment [1] was 90.2% (inactive). Also, the GFP response vs DMSO was 132% (inactive) in experiment [2] and 101% (inactive) in experiment [4]. Also, the percent response of DMSO control in experiment [3] was 99.2% (inactive). Besides, the GFP response, % of DMSO in [5] is 103% (inactive). The compound further came in with a double positive events in [6] of 66.4%. Further, the vesicle binding response in [6] was 161% (inactive). Further, the inhibition in experiment [7] is 9.37% (inactive); in experiment [11] it was 8.75% (inactive); in [15], 9% (inactive). In addition, the superoxide response (% of plate) in experiment [8] was 97% (inactive). In [9], the aptamer binding inhibition was 1% (inactive). In addition, the response in experiment [10] is 4% (inactive); in experiment [12] it was -0.94% (inactive). Besides, the binding (% of control) in [13] was 98.1% (inactive). Besides, in [14], the efflux inhibition (fraction of control) is -0.09 (inactive). Besides, the differentiation response in experiment [16] is 5.73% (inactive).

On to `CCC1(c2ccccc2)NC(=S)N(c2ccc(C)c(C)c2)N1` (stereo not drawn), for which, in experiment [1], the percent of DMSO control GFP was 100% (inactive). Moreover, the GFP response vs DMSO in [2] is 106% (inactive); in experiment [4] it was 108% (inactive). The percent response of DMSO control in experiment [3] was 105% (inactive). In addition, the GFP response, % of DMSO in experiment [5] is 108% (inactive). Further, in [6], the double positive events amounted to 59.8%. In experiment [6], the vesicle binding response is 184% (inactive). Also, the results for the inhibition in [7], in experiment [11] and in experiment [15] were 5.69% (inactive), 1.79% (inactive) and 3% (inactive), respectively. Further, the superoxide response (% of plate) in experiment [8] is 107% (inactive). The aptamer binding inhibition in experiment [9] is 2% (inactive). Also, the response is -12.6% (inactive) in experiment [10] and 2.75% (inactive) in experiment [12]. For the same compound, the binding (% of control) in experiment [13] was 105% (inactive). Besides, the efflux inhibition (fraction of control) in experiment [14] was 0.04 (inactive). Moreover, the differentiation response in [16] was -12.9% (inactive).

Take `CN(C)c1ccc(CNCCC(Cc2ccccc2)c2ccco2)cc1` (stereo not drawn): the percent of DMSO control GFP in [1] is 101% (inactive). For the same compound, the values for the GFP response vs DMSO in experiment [2] and in experiment [4] were 93.5% (inactive) and 89.4% (inactive), respectively. Moreover, the percent response of DMSO control in experiment [3] is 108% (inactive). In addition, in experiment [5], the GFP response, % of DMSO is 101% (inactive). The double positive events in experiment [6] turned out to be 58.2%. The vesicle binding response in [6] is 31.1% (inactive). Moreover, the inhibition in experiment [7] is 1.12% (inactive); in experiment [11], -16.6% (inactive); in [15] it was 4% (inactive). Moreover, the superoxide response (% of plate) in experiment [8] is 92.3% (inactive). Further, in [9], the aptamer binding inhibition was -4% (inactive). Moreover, the response is 9.55% (inactive) in experiment [10] and 2.43% (inactive) in experiment [12]. The binding (% of control) in experiment [13] is 105% (inactive). For the same compound, the efflux inhibition (fraction of control) in experiment [14] was 0.17 (inactive). Further, in [16], the differentiation response was -5.68% (inactive).
